Experimental findings from ChEMBL document CHEMBL2218924, “A broad activity screen in support of a chemogenomic map for kinase signalling research and drug discovery” (Biochem J, 2013) are described below.

The structures appear in SMILES notation.

Assay [1] addresses T1, Protein kinase C zeta type (Homo sapiens) (UniProt Q05513).
T1 sequence (whole entry): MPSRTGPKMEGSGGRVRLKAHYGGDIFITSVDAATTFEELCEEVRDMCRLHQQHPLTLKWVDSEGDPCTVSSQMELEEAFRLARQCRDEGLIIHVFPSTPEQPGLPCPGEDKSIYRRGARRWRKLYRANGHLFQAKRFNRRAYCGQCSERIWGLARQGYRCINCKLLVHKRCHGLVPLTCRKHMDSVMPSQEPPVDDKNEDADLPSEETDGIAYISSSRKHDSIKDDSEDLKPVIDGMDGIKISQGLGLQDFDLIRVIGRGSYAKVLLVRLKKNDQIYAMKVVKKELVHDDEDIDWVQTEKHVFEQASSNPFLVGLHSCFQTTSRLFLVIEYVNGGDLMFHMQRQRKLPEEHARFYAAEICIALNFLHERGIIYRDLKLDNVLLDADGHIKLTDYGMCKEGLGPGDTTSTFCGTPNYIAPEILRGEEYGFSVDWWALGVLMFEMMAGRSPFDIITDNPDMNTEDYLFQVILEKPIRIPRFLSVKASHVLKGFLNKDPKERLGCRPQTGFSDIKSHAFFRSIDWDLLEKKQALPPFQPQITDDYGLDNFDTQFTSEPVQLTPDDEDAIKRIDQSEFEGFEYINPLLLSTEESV
The conditions noted are these: at 1 µM.

In assay [2] the target is T2, Mitogen-activated protein kinase kinase kinase 5 (Homo sapiens) (UniProt Q99683).
T2 sequence (whole entry): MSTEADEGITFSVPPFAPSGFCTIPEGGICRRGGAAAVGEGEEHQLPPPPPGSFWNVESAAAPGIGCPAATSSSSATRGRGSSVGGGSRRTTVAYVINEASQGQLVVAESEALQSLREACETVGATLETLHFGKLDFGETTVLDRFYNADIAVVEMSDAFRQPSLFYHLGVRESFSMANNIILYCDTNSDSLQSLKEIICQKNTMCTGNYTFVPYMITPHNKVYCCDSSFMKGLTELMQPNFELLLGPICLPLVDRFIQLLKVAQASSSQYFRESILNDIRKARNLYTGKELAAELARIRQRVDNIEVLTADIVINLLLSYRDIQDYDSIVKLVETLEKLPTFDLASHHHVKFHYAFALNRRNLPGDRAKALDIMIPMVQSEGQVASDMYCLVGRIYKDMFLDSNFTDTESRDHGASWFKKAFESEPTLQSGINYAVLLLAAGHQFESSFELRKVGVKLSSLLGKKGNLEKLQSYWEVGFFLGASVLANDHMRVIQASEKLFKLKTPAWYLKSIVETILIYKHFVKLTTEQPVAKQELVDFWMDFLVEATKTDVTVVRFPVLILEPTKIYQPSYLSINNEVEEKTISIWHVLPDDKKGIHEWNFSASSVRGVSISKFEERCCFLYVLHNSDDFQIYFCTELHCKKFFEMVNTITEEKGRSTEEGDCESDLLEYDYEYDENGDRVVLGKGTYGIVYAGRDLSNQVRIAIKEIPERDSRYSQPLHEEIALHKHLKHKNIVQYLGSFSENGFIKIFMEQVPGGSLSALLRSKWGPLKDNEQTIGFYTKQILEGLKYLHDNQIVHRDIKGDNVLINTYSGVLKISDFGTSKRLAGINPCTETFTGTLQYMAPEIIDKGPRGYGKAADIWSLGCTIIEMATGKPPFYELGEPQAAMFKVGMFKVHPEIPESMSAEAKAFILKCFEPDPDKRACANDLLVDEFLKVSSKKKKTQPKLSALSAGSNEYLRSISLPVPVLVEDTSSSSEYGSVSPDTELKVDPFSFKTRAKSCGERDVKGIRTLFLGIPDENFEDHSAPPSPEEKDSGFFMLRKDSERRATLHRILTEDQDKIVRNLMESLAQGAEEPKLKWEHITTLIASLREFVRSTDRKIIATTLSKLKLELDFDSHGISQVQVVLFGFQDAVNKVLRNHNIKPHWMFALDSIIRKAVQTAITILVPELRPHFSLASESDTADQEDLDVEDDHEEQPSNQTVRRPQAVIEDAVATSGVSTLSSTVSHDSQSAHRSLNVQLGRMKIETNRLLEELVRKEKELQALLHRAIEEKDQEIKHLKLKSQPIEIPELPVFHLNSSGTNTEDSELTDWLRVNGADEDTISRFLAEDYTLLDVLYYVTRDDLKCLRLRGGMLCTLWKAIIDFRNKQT
The conditions noted are these: at 10 µM.

For assay [3], the target named is Tyrosine-protein kinase ABL1 (Homo sapiens) (UniProt P00519). Particulars: at 1 µM; call rule not given here.
Assay [4] has the same target. The conditions noted are these: at 10 µM.
Assay [5] concerns the target Tyrosine-protein kinase ABL2 (Homo sapiens) (UniProt P42684). Particulars: at 1 µM.
The target is the same in assay [6]. The conditions noted are these: at 10 µM.
Assay [7] deals with T3, Aurora kinase A (Homo sapiens) (UniProt O14965).
T3 sequence (whole entry): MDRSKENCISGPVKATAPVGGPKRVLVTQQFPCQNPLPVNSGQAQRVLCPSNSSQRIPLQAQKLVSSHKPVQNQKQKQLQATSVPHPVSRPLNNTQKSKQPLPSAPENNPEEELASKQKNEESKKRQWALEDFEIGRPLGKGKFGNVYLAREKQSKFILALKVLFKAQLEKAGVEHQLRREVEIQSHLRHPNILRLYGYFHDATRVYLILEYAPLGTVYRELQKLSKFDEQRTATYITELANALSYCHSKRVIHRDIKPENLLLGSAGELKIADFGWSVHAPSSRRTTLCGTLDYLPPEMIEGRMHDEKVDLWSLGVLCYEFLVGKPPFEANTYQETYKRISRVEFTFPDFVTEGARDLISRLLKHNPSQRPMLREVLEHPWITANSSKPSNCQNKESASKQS
Particulars: at 1 µM.

In assay [8] the target is T3, Aurora kinase A (Homo sapiens). Particulars: at 10 µM.
Assay [9] concerns the target Aurora kinase B (Homo sapiens) (UniProt Q96GD4). The conditions noted are these: at 1 µM.
The target is the same in assay [10]. The conditions noted are these: at 10 µM.
Assay [11] concerns the target T4, Aurora kinase C (Homo sapiens) (UniProt Q9UQB9).
T4 sequence (whole entry): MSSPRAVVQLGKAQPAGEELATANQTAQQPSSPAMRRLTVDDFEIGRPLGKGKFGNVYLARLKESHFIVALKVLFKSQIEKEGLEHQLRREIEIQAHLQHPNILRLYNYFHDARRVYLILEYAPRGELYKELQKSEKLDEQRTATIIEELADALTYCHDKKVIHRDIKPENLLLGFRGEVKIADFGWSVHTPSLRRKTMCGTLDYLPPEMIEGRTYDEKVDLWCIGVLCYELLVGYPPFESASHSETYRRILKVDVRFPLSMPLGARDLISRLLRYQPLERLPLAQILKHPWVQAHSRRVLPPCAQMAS
The conditions noted are these: at 1 µM.

In assay [12] the target is T4, Aurora kinase C (Homo sapiens). Particulars: at 10 µM.
The target in assay [13] is Tyrosine-protein kinase receptor UFO (Homo sapiens) (UniProt P30530). The conditions noted are these: at 1 µM.
Assay [14] has the same target. Particulars: at 10 µM.
For assay [15], the target named is Protein-tyrosine kinase 6 (Homo sapiens) (UniProt Q13882). Particulars: at 1 µM.
In assay [16] the target is Tyrosine-protein kinase BTK (Homo sapiens) (UniProt Q06187). The conditions noted are these: at 1 µM.
Assay [17] has the same target. Particulars: at 10 µM.
In assay [18] the target is Tyrosine-protein kinase Blk (Homo sapiens) (UniProt P51451). Particulars: at 1 µM.
Assay [19] shares this target. Particulars: at 10 µM.
Assay [20] has as its target Protein-tyrosine kinase 6 (Homo sapiens) (UniProt Q13882). The conditions noted are these: at 10 µM.

Chain of Protein-tyrosine kinase 6 (Homo sapiens) (Q13882 whole entry, looked up): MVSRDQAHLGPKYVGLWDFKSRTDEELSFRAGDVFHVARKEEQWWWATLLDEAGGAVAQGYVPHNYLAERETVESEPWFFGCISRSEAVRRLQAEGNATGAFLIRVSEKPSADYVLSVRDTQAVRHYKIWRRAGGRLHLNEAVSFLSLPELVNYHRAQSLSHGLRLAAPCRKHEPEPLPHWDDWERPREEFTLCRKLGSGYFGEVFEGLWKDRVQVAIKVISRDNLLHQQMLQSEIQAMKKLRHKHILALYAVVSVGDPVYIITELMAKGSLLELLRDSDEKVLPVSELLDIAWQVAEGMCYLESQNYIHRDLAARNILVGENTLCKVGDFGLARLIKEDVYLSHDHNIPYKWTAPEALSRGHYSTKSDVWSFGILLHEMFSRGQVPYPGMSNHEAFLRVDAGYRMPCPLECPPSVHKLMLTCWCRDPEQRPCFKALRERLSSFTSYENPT
Chain of Tyrosine-protein kinase ABL2 (Homo sapiens) (P42684 whole entry): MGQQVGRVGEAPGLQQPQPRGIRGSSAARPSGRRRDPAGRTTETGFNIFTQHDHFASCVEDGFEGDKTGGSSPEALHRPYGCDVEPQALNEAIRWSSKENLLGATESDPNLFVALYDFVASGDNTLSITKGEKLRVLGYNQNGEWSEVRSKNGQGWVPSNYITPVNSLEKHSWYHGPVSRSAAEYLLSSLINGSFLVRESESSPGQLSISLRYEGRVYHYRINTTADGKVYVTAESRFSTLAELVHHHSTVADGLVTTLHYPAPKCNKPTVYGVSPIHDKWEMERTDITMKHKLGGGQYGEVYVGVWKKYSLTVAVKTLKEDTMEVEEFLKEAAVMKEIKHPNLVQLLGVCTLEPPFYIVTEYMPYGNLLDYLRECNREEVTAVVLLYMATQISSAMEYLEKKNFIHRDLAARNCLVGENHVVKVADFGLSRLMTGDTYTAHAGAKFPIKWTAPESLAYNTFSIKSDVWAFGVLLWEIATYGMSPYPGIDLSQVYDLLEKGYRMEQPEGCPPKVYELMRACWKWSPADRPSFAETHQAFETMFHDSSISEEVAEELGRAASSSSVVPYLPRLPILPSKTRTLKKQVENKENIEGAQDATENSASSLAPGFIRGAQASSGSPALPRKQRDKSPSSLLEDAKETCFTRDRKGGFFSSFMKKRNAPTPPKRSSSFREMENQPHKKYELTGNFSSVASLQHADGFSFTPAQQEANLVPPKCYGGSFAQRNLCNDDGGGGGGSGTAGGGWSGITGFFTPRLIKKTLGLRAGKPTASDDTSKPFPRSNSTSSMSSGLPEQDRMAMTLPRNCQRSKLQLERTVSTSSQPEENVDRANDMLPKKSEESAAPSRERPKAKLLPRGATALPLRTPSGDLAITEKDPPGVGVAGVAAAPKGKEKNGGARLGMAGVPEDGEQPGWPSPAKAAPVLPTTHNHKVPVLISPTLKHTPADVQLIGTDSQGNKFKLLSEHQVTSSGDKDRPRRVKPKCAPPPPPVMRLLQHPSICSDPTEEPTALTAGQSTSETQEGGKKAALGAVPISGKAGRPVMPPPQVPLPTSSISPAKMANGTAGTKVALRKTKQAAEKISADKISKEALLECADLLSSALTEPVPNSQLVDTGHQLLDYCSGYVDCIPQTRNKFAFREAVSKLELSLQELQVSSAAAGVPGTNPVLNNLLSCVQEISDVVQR
Chain of Tyrosine-protein kinase ABL1 (Homo sapiens) (P00519 whole entry): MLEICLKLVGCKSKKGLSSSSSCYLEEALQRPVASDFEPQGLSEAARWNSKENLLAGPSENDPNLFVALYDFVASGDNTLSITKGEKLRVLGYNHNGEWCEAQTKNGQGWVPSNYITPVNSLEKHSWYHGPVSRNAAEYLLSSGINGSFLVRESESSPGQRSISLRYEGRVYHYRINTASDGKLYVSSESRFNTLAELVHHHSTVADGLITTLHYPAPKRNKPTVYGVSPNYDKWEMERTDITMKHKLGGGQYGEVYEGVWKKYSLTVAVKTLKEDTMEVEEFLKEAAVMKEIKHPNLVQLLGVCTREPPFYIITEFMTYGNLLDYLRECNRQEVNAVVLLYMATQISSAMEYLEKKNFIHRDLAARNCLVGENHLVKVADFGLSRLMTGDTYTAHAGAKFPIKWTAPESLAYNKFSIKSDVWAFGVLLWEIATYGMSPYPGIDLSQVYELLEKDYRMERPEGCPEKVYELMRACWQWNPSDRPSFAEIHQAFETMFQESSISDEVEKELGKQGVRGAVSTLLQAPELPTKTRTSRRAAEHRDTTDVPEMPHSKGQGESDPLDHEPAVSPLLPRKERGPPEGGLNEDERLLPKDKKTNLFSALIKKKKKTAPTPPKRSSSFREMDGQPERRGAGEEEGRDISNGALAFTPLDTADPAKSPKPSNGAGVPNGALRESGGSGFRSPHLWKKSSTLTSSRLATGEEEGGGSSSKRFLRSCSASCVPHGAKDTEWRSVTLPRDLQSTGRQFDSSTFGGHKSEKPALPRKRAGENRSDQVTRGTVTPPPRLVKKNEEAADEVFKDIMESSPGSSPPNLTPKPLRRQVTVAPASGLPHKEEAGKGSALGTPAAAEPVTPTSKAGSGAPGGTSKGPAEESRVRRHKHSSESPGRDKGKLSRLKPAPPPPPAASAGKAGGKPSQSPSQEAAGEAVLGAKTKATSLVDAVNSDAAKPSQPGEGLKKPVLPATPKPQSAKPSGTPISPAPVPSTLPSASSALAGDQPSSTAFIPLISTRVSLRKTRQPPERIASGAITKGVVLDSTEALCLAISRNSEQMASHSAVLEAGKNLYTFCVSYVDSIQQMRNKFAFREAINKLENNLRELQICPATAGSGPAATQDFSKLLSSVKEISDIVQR
Chain of Tyrosine-protein kinase BTK (Homo sapiens) (Q06187 whole entry): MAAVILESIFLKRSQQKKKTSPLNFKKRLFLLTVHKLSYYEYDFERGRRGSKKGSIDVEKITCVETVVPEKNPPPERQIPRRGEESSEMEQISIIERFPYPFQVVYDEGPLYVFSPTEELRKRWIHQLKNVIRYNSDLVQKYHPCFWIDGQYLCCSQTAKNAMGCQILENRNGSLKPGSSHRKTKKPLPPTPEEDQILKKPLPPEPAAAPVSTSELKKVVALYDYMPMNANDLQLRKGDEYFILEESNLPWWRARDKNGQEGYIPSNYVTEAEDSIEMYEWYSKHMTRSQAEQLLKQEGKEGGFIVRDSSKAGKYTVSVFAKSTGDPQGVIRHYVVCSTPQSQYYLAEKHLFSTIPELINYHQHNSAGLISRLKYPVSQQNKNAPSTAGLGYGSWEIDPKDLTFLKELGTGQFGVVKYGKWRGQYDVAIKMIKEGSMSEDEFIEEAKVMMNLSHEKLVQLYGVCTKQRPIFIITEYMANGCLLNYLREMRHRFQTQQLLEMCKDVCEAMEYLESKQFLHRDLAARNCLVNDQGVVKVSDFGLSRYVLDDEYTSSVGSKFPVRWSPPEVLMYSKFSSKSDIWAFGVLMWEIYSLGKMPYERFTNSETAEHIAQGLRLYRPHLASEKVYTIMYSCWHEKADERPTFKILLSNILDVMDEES
Chain of Tyrosine-protein kinase Blk (Homo sapiens) (P51451 2-505 limits assumed): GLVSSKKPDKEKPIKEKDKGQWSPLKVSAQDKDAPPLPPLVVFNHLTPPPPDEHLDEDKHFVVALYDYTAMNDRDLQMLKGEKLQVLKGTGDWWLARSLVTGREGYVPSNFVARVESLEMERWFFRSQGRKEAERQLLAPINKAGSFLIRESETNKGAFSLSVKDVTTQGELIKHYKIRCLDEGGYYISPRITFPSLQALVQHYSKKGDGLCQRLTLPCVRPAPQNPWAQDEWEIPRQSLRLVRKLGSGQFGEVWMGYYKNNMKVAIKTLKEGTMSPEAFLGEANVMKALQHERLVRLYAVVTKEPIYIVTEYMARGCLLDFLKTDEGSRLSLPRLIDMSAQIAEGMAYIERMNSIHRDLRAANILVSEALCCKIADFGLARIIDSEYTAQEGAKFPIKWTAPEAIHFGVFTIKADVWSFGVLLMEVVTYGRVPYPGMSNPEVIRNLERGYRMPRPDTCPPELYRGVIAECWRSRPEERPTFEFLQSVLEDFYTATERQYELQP
Chain of Tyrosine-protein kinase receptor UFO (Homo sapiens) (P30530 whole entry): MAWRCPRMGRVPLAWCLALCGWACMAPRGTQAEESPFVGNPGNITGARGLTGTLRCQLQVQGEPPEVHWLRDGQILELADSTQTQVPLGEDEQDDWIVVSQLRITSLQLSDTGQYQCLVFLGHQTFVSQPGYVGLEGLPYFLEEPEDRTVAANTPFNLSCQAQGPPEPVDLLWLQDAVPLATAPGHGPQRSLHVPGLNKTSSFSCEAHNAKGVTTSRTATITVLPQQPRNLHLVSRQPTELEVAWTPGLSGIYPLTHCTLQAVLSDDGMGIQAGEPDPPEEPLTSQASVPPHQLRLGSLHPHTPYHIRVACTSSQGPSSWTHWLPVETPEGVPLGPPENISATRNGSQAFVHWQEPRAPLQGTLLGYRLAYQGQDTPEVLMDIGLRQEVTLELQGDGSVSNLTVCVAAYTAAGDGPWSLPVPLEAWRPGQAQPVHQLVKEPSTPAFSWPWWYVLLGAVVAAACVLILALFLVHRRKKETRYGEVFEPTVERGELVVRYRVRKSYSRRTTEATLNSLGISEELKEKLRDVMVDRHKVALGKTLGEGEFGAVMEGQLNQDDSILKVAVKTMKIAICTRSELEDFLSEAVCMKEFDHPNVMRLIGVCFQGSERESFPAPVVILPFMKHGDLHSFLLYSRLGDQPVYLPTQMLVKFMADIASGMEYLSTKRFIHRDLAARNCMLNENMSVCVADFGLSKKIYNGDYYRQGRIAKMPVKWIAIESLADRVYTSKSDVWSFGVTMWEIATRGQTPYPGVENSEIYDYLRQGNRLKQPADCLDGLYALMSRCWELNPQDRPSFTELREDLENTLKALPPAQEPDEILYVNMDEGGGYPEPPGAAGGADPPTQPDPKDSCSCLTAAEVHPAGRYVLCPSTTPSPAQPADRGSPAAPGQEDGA

For `Cn1nc2c3c(cccc31)C(=O)c1ccccc1-2`, the residual activity was 102% (inactive) in assay [1]; 29% in [2]; 101% in [3]; 70% in assay [4]; 102% in [5]; 86% in assay [6]. The residual activity turned out to be 79% in [7]; 74% in [8]; 75% in assay [9]; 6% in [10]; 72% in assay [11]; 58% in [12]. Besides, the residual activity stood at 90% in assay [13]; 63% in [14]; 103% in assay [15]; 94% in assay [16]; 76% in [17]; 111% in assay [18]. In addition, in assay [19], the residual activity turned out to be 91%.

As to `O=C(Nc1cccc(Nc2nccc(Nc3cccc(C(F)(F)F)c3)n2)c1)C1CC1`, the residual activity was 98% (inactive) in assay [1]; 90% in assay [2]; 68% in [3]; 76% in [4]; 46% in assay [5]; 44% in assay [6]. Also, the residual activity stood at 1% in assay [9]; 2% in assay [10]; 69% in assay [11]; 62% in assay [12]; 79% in assay [13]; 81% in assay [14]. Besides, the residual activity in assay [15] was determined as 40%; in assay [20] it was 46%; in [16] it was 53%; in assay [17] it was 6%; in assay [18] it was 77%; in assay [19] it was 57%.

Turning to `CO[C@@H]1[C@H](N(C)C(=O)c2ccccc2)C[C@H]2O[C@]1(C)n1c3ccccc3c3c4c(c5c6ccccc6n2c5c31)C(=O)NC4`, the residual activity was 101% (inactive) in assay [1]; 75% in [2]; 89% in assay [3]; 77% in assay [5]; 45% in assay [6]; -3% in assay [7]. Besides, the residual activity was -2% in assay [8]; 1% in [9]; 3% in assay [10]; 62% in assay [11]; 20% in assay [12]; 14% in [13]. In addition, the residual activity in assay [14] worked out at 9%; in assay [15], 98%; in assay [20], 93%; in [16], 60%; in [17], 35%; in assay [18], 7%. For the same compound, in assay [19], the residual activity is 5%.

Take `N#CC(C#N)=C(N)/C(C#N)=C/c1ccc(O)cc1`: the residual activity in assay [2] came to 93%; in assay [3], 87%; in [4], 78%; in assay [7], 83%; in assay [8], 85%; in assay [9] it was 81%. Further, the residual activity is 62% in [10]; 92% in assay [13]; 87% in assay [14]; 94% in assay [16]; 118% in assay [17].

`COc1ccc(C(=O)Nc2sc3c(c2C(N)=O)CCCC3)cc1OC`: the residual activity is 96% (inactive) in [1]; 109% in [2]; 87% in assay [3]; 86% in assay [4]; 126% in [5]; 101% in [6]. In addition, the residual activity in assay [7] turned out to be 93%; in [8] it was 96%; in assay [9], 69%; in [10] it was 46%; in assay [11], 97%; in assay [12], 76%. Also, the residual activity in assay [13] is 76%; in [14], 76%; in assay [15], 108%; in assay [20], 114%; in [16] it was 84%; in assay [17] it was 118%. The results for the residual activity in assay [18] and in [19] were 109% and 94%, respectively.

`Oc1n[nH]c2nnc(-c3c(-c4ccccc4)nn4ccccc34)cc12`: the residual activity in [1] was 107% (inactive); in assay [2], 105%; in assay [3], 81%; in assay [5], 95%; in assay [6] it was 64%; in assay [7], 104%. The residual activity came out at 93% in assay [8]; 5% in assay [9]; 2% in assay [10]; 84% in [11]; 84% in assay [12]; 118% in assay [13]. Moreover, the residual activity in [14] turned out to be 104%; in [15], 97%; in assay [20] it was 87%; in assay [16], 78%; in assay [17], 33%; in [18], 107%. Further, the residual activity in [19] was found to be 90%.

On to `COc1ccc(S(=O)(=O)N(CCO)c2ccccc2CN(C)C/C=C/c2ccc(Cl)cc2)cc1`, for which the residual activity in assay [1] is 111% (inactive); in [2] it was 90%; in assay [3], 92%; in assay [4], 118%; in assay [5], 116%; in assay [6] it was 87%. The residual activity was 122% in assay [7]; 127% in assay [8]; 90% in assay [9]; 95% in [10]; 83% in assay [11]; 88% in [12]. Further, the residual activity in assay [13] is 107%; in assay [14], 82%; in assay [15], 100%; in assay [20] it was 88%; in assay [17], 93%; in assay [18], 99%. In addition, the residual activity in assay [19] is 58%.

For `Oc1c2ccccc2c2c3c(cccc13)N=N2`, the residual activity in assay [1] was 110% (inactive); in assay [2] it was 5%; in [3], 83%; in assay [4], 56%; in assay [5], 87%; in [6], 72%. Moreover, the residual activity amounted to 19% in [7]; 2% in assay [8]; 1% in assay [9]; 0% in assay [10]; 9% in assay [11]; 4% in assay [12]. Also, the residual activity turned out to be 50% in assay [13]; 17% in assay [14]; 95% in assay [15]; 95% in assay [20]; 88% in assay [16]; 57% in assay [17]. For the same compound, the residual activity in [18] was determined as 97%; in assay [19], 45%.
